# Test results as given in PubChem BioAssay.
# For some of these results: Potency and affinity values are given separately. The source made the active and inactive calls.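 How the source made its calls, unless noted: active means at least 20% inhibition of 6-phosphogluconate dehydrogenase activity; inactive means the rest.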
# Assays:
# [1] = target: 6-phosphogluconate dehydrogenase, decarboxylating (Homo sapiens) (UniProt P52209); experiment: 6PGD enzyme inhibitors, primary screen, biochemical, human, recombinant enzyme, NADPH absorbance (AID 1159550); settings: recombinant 6PGD, NADPH absorbance 341 nm; at 10 µM; stronger effect = higher value
# Chain of 6-phosphogluconate dehydrogenase, decarboxylating (Homo sapiens) (P52209 whole entry, looked up): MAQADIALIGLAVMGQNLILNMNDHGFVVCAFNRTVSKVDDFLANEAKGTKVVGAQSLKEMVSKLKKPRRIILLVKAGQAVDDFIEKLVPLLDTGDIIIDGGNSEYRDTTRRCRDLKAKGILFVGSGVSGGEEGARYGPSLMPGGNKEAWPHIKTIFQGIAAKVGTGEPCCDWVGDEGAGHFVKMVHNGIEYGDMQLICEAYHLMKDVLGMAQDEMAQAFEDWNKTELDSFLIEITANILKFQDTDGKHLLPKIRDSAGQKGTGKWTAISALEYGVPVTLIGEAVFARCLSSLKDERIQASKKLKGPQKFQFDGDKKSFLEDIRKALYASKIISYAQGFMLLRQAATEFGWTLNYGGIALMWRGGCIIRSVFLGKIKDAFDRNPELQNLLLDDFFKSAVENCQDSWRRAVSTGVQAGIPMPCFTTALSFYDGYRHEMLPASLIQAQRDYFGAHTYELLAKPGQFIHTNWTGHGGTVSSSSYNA
# [2] = differential killing of epithelial or mesenchymal cells, primary screen, imaging, PC-3E GFP, TEM4-18 mCherry, co-culture (AID 1345086;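 active means compounds killing one labelled cell type while sparing the other, by normalised counts and ratio limits, not self-fluorescent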;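 on all read-outs here: cells exposed to compound for 72 h before imaging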;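 on red/green cell ratio (normalised): normalised mesenchymal count divided by normalised epithelial count so high means epithelial killing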); settings: imaging cell counts, at 1 µM; for red/green cell ratio (normalised): actives lie on both sides
# [3] = test system: Aerobactin synthetase IucA (Klebsiella pneumoniae hvKP1); experiment: Biochemical IucA enzyme inhibition primary screen of the Spectrum library (AID 1346200; call rule not given here;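 further: 100% = wells without compound and 0% = wells lacking enzyme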); settings: malachite green pyrophosphate, A620, at 8 µM, stronger effect = lower value
# [4] = target: Mitogen-activated protein kinase 7 (Homo sapiens) (UniProt Q13164); experiment: ERK5 transactivation activators in reporter cells, primary screen, cell-based, HTS (AID 1508626;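 active means luciferase signal above three times the same-plate solvent-only control wells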;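 further: luciferase driven by Gal4-ERK5 fusion binding five Gal4 sites before minimal TATA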); settings: HeLa Gal4-ERK5 transactivation, 18 h, at 5 µM, stronger effect = higher value
# Chain of Mitogen-activated protein kinase 7 (Homo sapiens) (Q13164 whole entry, looked up, the tested form may be a part): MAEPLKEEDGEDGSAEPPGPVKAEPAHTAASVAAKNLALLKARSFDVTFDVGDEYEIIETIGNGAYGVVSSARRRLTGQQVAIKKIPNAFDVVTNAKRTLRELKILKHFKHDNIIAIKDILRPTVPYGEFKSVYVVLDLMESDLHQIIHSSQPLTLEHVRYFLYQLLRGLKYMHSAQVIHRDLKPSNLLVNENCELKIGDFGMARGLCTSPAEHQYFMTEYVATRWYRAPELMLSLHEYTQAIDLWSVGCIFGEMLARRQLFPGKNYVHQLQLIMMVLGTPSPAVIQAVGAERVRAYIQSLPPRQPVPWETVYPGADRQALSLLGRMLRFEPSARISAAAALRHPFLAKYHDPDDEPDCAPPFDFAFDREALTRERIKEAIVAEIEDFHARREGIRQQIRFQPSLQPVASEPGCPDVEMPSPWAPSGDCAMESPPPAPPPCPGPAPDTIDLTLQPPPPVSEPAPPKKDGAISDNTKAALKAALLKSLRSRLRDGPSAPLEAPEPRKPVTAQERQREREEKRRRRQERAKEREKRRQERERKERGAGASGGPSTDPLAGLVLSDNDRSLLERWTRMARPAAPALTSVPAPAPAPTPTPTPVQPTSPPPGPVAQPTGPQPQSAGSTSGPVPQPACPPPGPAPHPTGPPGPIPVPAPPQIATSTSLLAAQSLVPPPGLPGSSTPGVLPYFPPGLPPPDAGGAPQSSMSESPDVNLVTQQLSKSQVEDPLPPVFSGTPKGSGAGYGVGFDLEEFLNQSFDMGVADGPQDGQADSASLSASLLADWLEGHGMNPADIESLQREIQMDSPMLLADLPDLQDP
# [5] = polyglutamine-triggered caspase-3 activation inhibitors, cell-based (AID 1583); settings: polyglutamine-induced caspase-3 activation, cell assay; stronger effect = higher value;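 tested at 10 µM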
# [6] = suppressors of polyQ aggregation in yeast, 75Q-TubU reporter (AID 1593); settings: Yeast 75Q polyglutamine aggregation reporter
# [7] = rescue of polyQ-huntingtin neuronal dysfunction in worms, whole organism, C. elegans mechanosensory neurons, N-terminal huntingtin (AID 1599); settings: touch response, stronger effect = higher value
# [8] = inhibitors of mitochondrial cytochrome c release, biochemical, purified mitochondria (AID 1603); settings: stronger effect = lower value;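 further: mouse liver mitochondria challenged with calcium chloride; signal normalized to the plate average as 100%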
# [9] = inhibitors of polyQ protein aggregation (AID 1604); settings: polyglutamine-induced protein aggregation inhibition assay; stronger effect = higher value; tested at 2.5 µM
# [10] = enhancers of glutamate uptake in motor neurons, MN-1 cell line (AID 1612); settings: MN-1 motor neuron cells, stronger effect = higher value;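 further: tested at 1 µM final; 0% = mean of DMSO vehicle wells on each plate; positive means more glutamate uptake than control and negative means less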
# [11] = reducers of polyQ inclusions in PC12 cells, cell-based, NGF-treated PC12, GFPQ80 (AID 1614); settings: PC12 NGF-treated GFP-polyQ80 inclusion reduction;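 further: lower means fewer inclusions and 0 means no inclusions at all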
# [12] = suppressors of polyglutamine aggregation in yeast, 75Q-TubH (AID 1616); settings: S. cerevisiae 75Q-TubH polyglutamine aggregation suppression; stronger effect = higher value
# [13] = measured here: epithelial PC-3E GFP cell survival
# [14] = measured here: mesenchymal TEM4-18 mCherry cell survival
# [15] = counts scaled to control wells, 1 = unselective
smiles,measurement,setting,value
NC(=O)c1ccc(N)nc1,inhibition,[1],1.26% (inactive)
same,red/green cell ratio (normalised),[2],0.93 (inactive)
same,normalised cell number,[2]; [13],1.22
same,normalised cell number,[2]; [14],1.14
same,activity remaining,[3],120% (inactive)
same,luciferase signal,[4],24 AU (inactive)
CC(C)(C#N)O[C@@H]1O[C@H](CO)[C@@H](O)[C@H](O)[C@H]1O,inhibition,[1],5.98% (inactive)
same,red/green cell ratio (normalised),[2],0.8 (inactive)
same,normalised cell number,[2]; [13],0.84
same,normalised cell number,[2]; [14],0.67
same,activity remaining,[3],94.3% (inactive)
same,luciferase signal,[4],92 AU (inactive)
COc1cc(OC)c2c(c1)O[C@H](c1ccc(OC)c(OC)c1)[C@@H](O)C2,inhibition,[1],14.9% (inactive)
same,red/green cell ratio (normalised),[2],0.81 (inactive)
same,normalised cell number,[2]; [13],0.96
same,normalised cell number,[2]; [14],0.78
same,activity remaining,[3],111% (inactive)
same,luciferase signal,[4],32 AU (inactive)
COc1cc2ccc(=O)oc2c2ccoc12,inhibition,[1],13.8% (inactive)
same,red/green cell ratio (normalised),[2],1.01 (inactive)
same,normalised cell number,[2]; [13],0.96
same,normalised cell number,[2]; [14],0.97
same,activity remaining,[3],119% (inactive)
same,luciferase signal,[4],64 AU (inactive)
N#C/C(=C\c1cccc(O)c1)C(=O)O,inhibition,[5],16.4%
same,score,[6],1.48
same,rescue above control,[7],-1.13
same,cytochrome c release ratio,[8],2.28
same,inhibition of aggregation,[9],58.6%
same,glutamate uptake change,[10],-1.74%
same,inclusion score,[11],2
same,aggregation suppression score,[12],1.54
same,inhibition,[1],11.3% (inactive)
same,red/green cell ratio (normalised),[2],0.88 (inactive)
same,normalised cell number,[2]; [13],1.09
same,normalised cell number,[2]; [14],0.96
same,activity remaining,[3],104% (inactive)
same,luciferase signal,[4],128 AU (inactive)
CC(C)=CCCC1(C)C=Cc2c(O)c3c(c(CC=C(C)C)c2O1)OC12C(CC4CC1C(C)(C)OC2(C/C=C(/C)C(=O)O)C4O)C3=O (stereo unspecified),inhibition,[1],-6.13% (inactive)
same,red/green cell ratio (normalised),[2],1.11 (inactive)
same,normalised cell number,[2]; [13],0.96
same,normalised cell number,[2]; [14],1.07
same,activity remaining,[3],119% (inactive)
same,luciferase signal,[4],96 AU (inactive)
O=C1C=C2C(=CCOC2O)O1 (stereo unspecified),inhibition,[5],71.1%
same,score,[6],1.15
same,rescue above control,[7],-6.1
same,cytochrome c release ratio,[8],0.78
same,inhibition of aggregation,[9],0%
same,glutamate uptake change,[10],-4.18%
same,aggregation suppression score,[12],0.84
same,inhibition,[1],4.22% (inactive)
same,red/green cell ratio (normalised),[2],0.44 (inactive)
same,normalised cell number,[2]; [13],0.14
same,normalised cell number,[2]; [14],0.06
same,activity remaining,[3],124% (inactive)
same,luciferase signal,[4],3170 AU (active)
CC1=CCCC2C1(C)CCC(C)C2(C)CC/C(C)=C/C[n+]1cn(C)c2c(N)ncnc21 (stereo unspecified),inhibition,[1],12% (inactive)
same,red/green cell ratio (normalised),[2],0.92 (inactive)
same,normalised cell number,[2]; [13],0.97
same,normalised cell number,[2]; [14],0.89
same,activity remaining,[3],115% (inactive)
same,luciferase signal,[4],64 AU (inactive)
CC(=O)Oc1ccc(/C=C/c2cc(OC(C)=O)cc(OC(C)=O)c2)cc1,inhibition,[1],-2.26% (inactive)
same,red/green cell ratio (normalised),[2],1.01 (inactive)
same,normalised cell number,[2]; [13],0.98
same,normalised cell number,[2]; [14],1
same,activity remaining,[3],103% (inactive)
same,luciferase signal,[4],20 AU (inactive)
COc1cc([C@@H]2c3cc4c(c(O)c3C[C@H]3COC(=O)[C@@H]32)OCO4)cc(OC)c1OC,inhibition,[1],-17.8% (inactive)
same,red/green cell ratio (normalised),[2],0.83 (inactive)
same,normalised cell number,[2]; [13],0.2
same,normalised cell number,[2]; [14],0.16
same,activity remaining,[3],116% (inactive)
same,luciferase signal,[4],16 AU (inactive)
COc1cccc(C=O)c1OC,inhibition,[1],7.48% (inactive)
same,red/green cell ratio (normalised),[2]; [15],1.04 (inactive)
same,normalised cell number,[2]; [13],0.98
same,normalised cell number,[2]; [14],1.02
same,activity remaining,[3],93.4% (inactive)
same,luciferase signal,[4],60 AU (inactive)
O=c1cccc2n1CC1CC2CN2CCCC[C@@H]12 (stereo partly specified),inhibition,[1],1.69% (inactive)
same,red/green cell ratio (normalised),[2]; [15],1.02 (inactive)
same,normalised cell number,[2]; [13],0.92
same,normalised cell number,[2]; [14],0.94
same,activity remaining,[3],116% (inactive)
same,luciferase signal,[4],56 AU (inactive)
COc1cc2occc2c2oc(=O)ccc12,inhibition,[1],11.9% (inactive)
same,red/green cell ratio (normalised),[2],1.13 (inactive)
same,normalised cell number,[2]; [13],1
same,normalised cell number,[2]; [14],1.14
same,activity remaining,[3],121% (inactive)
same,luciferase signal,[4],84 AU (inactive)
COC(=O)NC(=S)Nc1ccccc1NC(=S)NC(=O)OC,inhibition,[1],-13.9% (inactive)
same,red/green cell ratio (normalised),[2],0.85 (inactive)
same,normalised cell number,[2]; [13],1.16
same,normalised cell number,[2]; [14],0.98
same,activity remaining,[3],110% (inactive)
same,luciferase signal,[4],8 AU (inactive)
CC(C)c1ccc2c(c1O)CC[C@H]1C3=C(CC[C@]21C)C(=O)OC3,inhibition,[1],-50.6% (inactive)
same,red/green cell ratio (normalised),[2],0.95 (inactive)
same,normalised cell number,[2]; [13],1.07
same,normalised cell number,[2]; [14],1.02
same,activity remaining,[3],90.4% (inactive)
same,luciferase signal,[4],64 AU (inactive)
COc1cc2c(cc1-c1cc3cc4ccoc4cc3oc1=O)OCO2,inhibition,[1],0.213% (inactive)
same,red/green cell ratio (normalised),[2],0.88 (inactive)
same,normalised cell number,[2]; [13],0.99
same,normalised cell number,[2]; [14],0.87
same,activity remaining,[3],113% (inactive)
same,luciferase signal,[4],44 AU (inactive)
CC(=O)CC1CCCCN1 (stereo unspecified),inhibition,[1],16.3% (inactive)
same,red/green cell ratio (normalised),[2]; [15],1.09 (inactive)
same,normalised cell number,[2]; [13],0.99
same,normalised cell number,[2]; [14],1.09
same,activity remaining,[3],107% (inactive)
same,luciferase signal,[4],48 AU (inactive)
COC(=O)/C(C)=C\CC12OC(C)(C)C3CC(C=C4C(=O)c5c(OC)c6c(c(CC=C(C)C)c5OC431)OC(C)(CCC=C(C)C)C=C6)C2=O (stereo unspecified),inhibition,[1],-0.84% (inactive)
same,activity remaining,[3],98.7% (inactive)
CNC(=O)CSP(=S)(OC)OC,inhibition,[1],-17.5% (inactive)
same,activity remaining,[3],98.2% (inactive)
